Data taken from PubChem BioAssay (NCATS).

target: Catechol O-methyltransferase (Homo sapiens) (UniProt P21964); assay: Confirmatory Screen for Target Class Profiling of Small Molecule Inhibitors of Methyltransferases (AID 1745852); settings: MTase-Glo luminescence, SAH detection, recombinant enzyme; measured here: COMT max response; stronger effect = lower value
Sequence (P21964 whole entry, looked up): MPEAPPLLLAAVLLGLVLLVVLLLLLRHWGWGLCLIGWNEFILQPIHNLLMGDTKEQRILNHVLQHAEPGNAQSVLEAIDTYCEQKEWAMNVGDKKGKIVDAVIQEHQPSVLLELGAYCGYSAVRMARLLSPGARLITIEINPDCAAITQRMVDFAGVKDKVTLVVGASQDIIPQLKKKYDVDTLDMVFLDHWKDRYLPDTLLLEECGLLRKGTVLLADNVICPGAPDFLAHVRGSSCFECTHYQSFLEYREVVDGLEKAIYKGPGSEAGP

Row | Structure (SMILES) | activity [%]
1 | COc1cc(/C=C/C(=O)O[C@H]2[C@@H]3C=CO[C@@H](O[C@@H]4O[C@H](CO)[C@@H](O)[C@H](O)[C@H]4O)[C@@H]3[C@@]3(CO)O[C@@H]23)ccc1O | -66.9
2 | O=C(NCC(=O)N1CCCC1)Nc1ccc2ccccc2c1 | 1.31
3 | CC(=O)c1c(C)cccc1O[C@@H]1O[C@H](CO)[C@@H](O)[C@H](O)[C@H]1O | -68.9
4 | O=C(O)CC(CCc1ccccc1)OC1OC(CO)C(O)C(O)C1O (stereo not drawn) | -76.5
5 | CC1CCCCCCCc2cc(O)cc(O)c2C(=O)O1 (stereo not drawn) | -69.9
6 | OC[C@H]1O[C@@H](OCCc2ccccc2)[C@H](O[C@@H]2OC[C@@H](O)[C@H](O)[C@H]2O)[C@@H](O)[C@@H]1O | -76.4
7 | C=C1C(=O)O[C@@H]2CC(C)=C([C@@H](C)CCCOC(C)=O)[C@@H](O)[C@H]12 | -78.5
8 | O=C(/C=C/c1ccc(O)cc1)OC[C@@]1(O)C=C[C@@H]2C(C(=O)O)=CO[C@@H](O[C@@H]3O[C@H](CO)[C@@H](O)[C@H](O)[C@H]3O)[C@@H]21 | -58.3
9 | CC(C)(O)C1CC=C(C(=O)OC[C@H]2O[C@@H](Oc3cc(C(=O)O)cc(O)c3O)[C@H](O)[C@@H](O)[C@@H]2O)CC1 (stereo partly drawn) | -82.4
10 | C=C1CC/C=C(/CO)C(=O)C[C@@H]2[C@@H]1C[C@@]2(C)COC(C)=O | -65.6
11 | COc1ccccc1CN[C@H]1CCCN[C@H]1c1ccccc1 | 0.295
12 | CC(=O)NC(Cc1c[nH]c2ccccc(=O)c12)C(=O)O (stereo not drawn) | -73.7
13 | COC(=O)[C@H](Cc1cccc(C(=N)N)c1)[C@@H](C)NC(=O)c1ccc(-c2cc[n+]([O-])cc2)cc1 | -6.84
